# In the supplement of paper PMC4466140:
# Experiments:
# Assay in all cases: SPOT peptide array binding signal intensity (averaged, normalized) (arbitrary units (background-subtracted, floor 0; scale differs between SH3 domains)); higher = stronger binding of the SH3 domain to the peptide
# AgAbp1 = biological target: AgAbp1
# Description: (§1)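 GST-tagged SH3 domains from S. cerevisiae (Sc), A. gossypii (Ag), C. albicans (Ca) and S. pombe (Sp) were incubated at 10 ug/ml overnight at 4 C on cellulose SPOT membranes carrying 292 synthetic 15-mer peptides mined from the S. cerevisiae proteome (cysteines replaced by serines). Binding was detected with anti-GST antibody, HRP secondary and chemiluminescence, quantified with Genespotter, and reported as normalized spot intensities averaged over biological replicates.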
# AgBbc1 = biological target: AgBbc1
# Description: as §1
# AgBem1-D1 = biological target: AgBem1-D1
# Description: as §1
# AgBzz1-D1 = biological target: AgBzz1-D1
# Description: as §1
# AgBzz1-D2 = biological target: AgBzz1-D2
# Description: as §1
# AgCyk3 = biological target: AgCyk3
# Description: as §1
# AgFus1 = biological target: AgFus1
# Description: as §1
# AgHof1 = biological target: AgHof1
# Description: as §1
# AgHse1 = biological target: AgHse1
# Description: as §1
# AgLsb1 = biological target: AgLsb1
# Description: as §1
# AgLsb4 = biological target: AgLsb4
# Description: as §1
# AgMyo5 = biological target: AgMyo5
# Description: as §1
# AgNbp2 = biological target: AgNbp2
# Description: as §1
# AgRvs167 = biological target: AgRvs167
# Description: as §1
# AgSho1 = biological target: AgSho1
# Description: as §1
# AgSla1-D1-D2 = biological target: AgSla1-D1-D2
# Description: as §1
# AgSla1-D3 = biological target: AgSla1-D3
# Description: as §1
# CaAbp1-D1 = biological target: CaAbp1-D1
# Description: as §1
# CaAbp1-D2 = biological target: CaAbp1-D2
# Description: as §1
# CaBbc1 = biological target: CaBbc1
# Description: as §1
# CaBem1-D1 = biological target: CaBem1-D1
# Description: as §1
# CaBzz1-D1 = biological target: CaBzz1-D1
# Description: as §1
# CaBzz1-D2 = biological target: CaBzz1-D2
# Description: as §1
# CaCyk3 = biological target: CaCyk3
# Description: as §1
# CaFus1 = biological target: CaFus1
# Description: as §1
# CaHof1 = biological target: CaHof1
# Description: as §1
# CaHse1 = biological target: CaHse1
# Description: as §1
# CaLsb1 = biological target: CaLsb1
# Description: as §1
# CaLsb4 = biological target: CaLsb4
# Description: as §1
# CaMyo5 = biological target: CaMyo5
# Description: as §1
# CaNbp2 = biological target: CaNbp2
# Description: as §1
# CaRvs167 = biological target: CaRvs167
# Description: as §1
# CaRvs167-3 = biological target: CaRvs167-3
# Description: as §1
# CaSho1 = biological target: CaSho1
# Description: as §1
# CaSla1-D1-D2 = biological target: CaSla1-D1-D2
# Description: as §1
# CaSla1-D3 = biological target: CaSla1-D3
# Description: as §1
# ScAbp1 = biological target: ScAbp1
# Description: as §1
# ScBbc1 = biological target: ScBbc1
# Description: as §1
# ScBem1-D1 = biological target: ScBem1-D1
# Description: as §1
# ScBzz1-D1 = biological target: ScBzz1-D1
# Description: as §1
# ScBzz1-D2 = biological target: ScBzz1-D2
# Description: as §1
# ScCyk3 = biological target: ScCyk3
# Description: as §1
# ScFus1 = biological target: ScFus1
# Description: as §1
# ScHof1 = biological target: ScHof1
# Description: as §1
# ScHse1 = biological target: ScHse1
# Description: as §1
# ScLsb1 = biological target: ScLsb1
# Description: as §1
# ScLsb2 = biological target: ScLsb2
# Description: as §1
# ScLsb3 = biological target: ScLsb3
# Description: as §1
# ScLsb4 = biological target: ScLsb4
# Description: as §1
# ScMyo3 = biological target: ScMyo3
# Description: as §1
# ScMyo5 = biological target: ScMyo5
# Description: as §1
# ScNbp2 = biological target: ScNbp2
# Description: as §1
# ScPex13 = biological target: ScPex13
# Description: as §1
# ScRvs167 = biological target: ScRvs167
# Description: as §1
# ScSho1 = biological target: ScSho1
# Description: as §1
# ScSla1-D1-D2 = biological target: ScSla1-D1-D2
# Description: as §1
# ScSla1-D3 = biological target: ScSla1-D3
# Description: as §1
# SpAbp1-D1 = biological target: SpAbp1-D1
# Description: as §1
# SpBbc1 = biological target: SpBbc1
# Description: as §1
# SpBzz1-D1 = biological target: SpBzz1-D1
# Description: as §1
# SpBzz1-D2 = biological target: SpBzz1-D2
# Description: as §1
# SpCyk3 = biological target: SpCyk3
# Description: as §1
# SpHof1 = biological target: SpHof1
# Description: as §1
# SpHof1-2 = biological target: SpHof1-2
# Description: as §1
# SpHof1-3 = biological target: SpHof1-3
# Description: as §1
# SpHse1 = biological target: SpHse1
# Description: as §1
# SpLsb1 = biological target: SpLsb1
# Description: as §1
# SpLsb4 = biological target: SpLsb4
# Description: as §1
# SpMyo1 = biological target: SpMyo1
# Description: as §1
# SpNbp2 = biological target: SpNbp2
# Description: as §1
# SpPex13 = biological target: SpPex13
# Description: as §1
# SpRvs167 = biological target: SpRvs167
# Description: as §1
# SpSla1-D1-D2 = biological target: SpSla1-D1-D2
# Description: as §1
# SpSla1-D3 = biological target: SpSla1-D3
# Description: as §1
binder,measurement,setting,value
ISNFVPPNLPMRRFK,SPOT peptide array binding signal intensity,AgAbp1,31.5
same,SPOT peptide array binding signal intensity,AgBbc1,182
same,SPOT peptide array binding signal intensity,AgBem1-D1,124
same,SPOT peptide array binding signal intensity,AgBzz1-D1,90
same,SPOT peptide array binding signal intensity,AgBzz1-D2,70.5
same,SPOT peptide array binding signal intensity,AgCyk3,1
same,SPOT peptide array binding signal intensity,AgFus1,23
same,SPOT peptide array binding signal intensity,AgHof1,186
same,SPOT peptide array binding signal intensity,AgHse1,49
same,SPOT peptide array binding signal intensity,AgLsb1,136
same,SPOT peptide array binding signal intensity,AgLsb4,3890
same,SPOT peptide array binding signal intensity,AgMyo5,≤ 0
same,SPOT peptide array binding signal intensity,AgNbp2,64
same,SPOT peptide array binding signal intensity,AgRvs167,256
same,SPOT peptide array binding signal intensity,AgSho1,20.5
same,SPOT peptide array binding signal intensity,AgSla1-D1-D2,2.5
same,SPOT peptide array binding signal intensity,AgSla1-D3,3
same,SPOT peptide array binding signal intensity,CaAbp1-D1,40
same,SPOT peptide array binding signal intensity,CaAbp1-D2,9
same,SPOT peptide array binding signal intensity,CaBbc1,902
same,SPOT peptide array binding signal intensity,CaBem1-D1,21
same,SPOT peptide array binding signal intensity,CaBzz1-D1,370
same,SPOT peptide array binding signal intensity,CaBzz1-D2,297
same,SPOT peptide array binding signal intensity,CaCyk3,47
same,SPOT peptide array binding signal intensity,CaFus1,152
same,SPOT peptide array binding signal intensity,CaHof1,5
same,SPOT peptide array binding signal intensity,CaHse1,72
same,SPOT peptide array binding signal intensity,CaLsb1,10.2
same,SPOT peptide array binding signal intensity,CaLsb4,5880
same,SPOT peptide array binding signal intensity,CaMyo5,28.5
same,SPOT peptide array binding signal intensity,CaNbp2,103
same,SPOT peptide array binding signal intensity,CaRvs167,571
same,SPOT peptide array binding signal intensity,CaRvs167-3,6.25
same,SPOT peptide array binding signal intensity,CaSho1,49.5
same,SPOT peptide array binding signal intensity,CaSla1-D1-D2,1000
same,SPOT peptide array binding signal intensity,CaSla1-D3,250
same,SPOT peptide array binding signal intensity,ScAbp1,44
same,SPOT peptide array binding signal intensity,ScBbc1,130
same,SPOT peptide array binding signal intensity,ScBem1-D1,13
same,SPOT peptide array binding signal intensity,ScBzz1-D1,29.5
same,SPOT peptide array binding signal intensity,ScBzz1-D2,63
same,SPOT peptide array binding signal intensity,ScCyk3,5.5
same,SPOT peptide array binding signal intensity,ScFus1,17
same,SPOT peptide array binding signal intensity,ScHof1,8.75
same,SPOT peptide array binding signal intensity,ScHse1,122
same,SPOT peptide array binding signal intensity,ScLsb1,393
same,SPOT peptide array binding signal intensity,ScLsb2,372
same,SPOT peptide array binding signal intensity,ScLsb3,7910
same,SPOT peptide array binding signal intensity,ScLsb4,2470
same,SPOT peptide array binding signal intensity,ScMyo3,17.2
same,SPOT peptide array binding signal intensity,ScMyo5,1.5
same,SPOT peptide array binding signal intensity,ScNbp2,198
same,SPOT peptide array binding signal intensity,ScPex13,1760
same,SPOT peptide array binding signal intensity,ScRvs167,1610
same,SPOT peptide array binding signal intensity,ScSho1,85.5
same,SPOT peptide array binding signal intensity,ScSla1-D1-D2,367
same,SPOT peptide array binding signal intensity,ScSla1-D3,184
same,SPOT peptide array binding signal intensity,SpAbp1-D1,26
same,SPOT peptide array binding signal intensity,SpBbc1,36.5
same,SPOT peptide array binding signal intensity,SpBzz1-D1,748
same,SPOT peptide array binding signal intensity,SpBzz1-D2,3
same,SPOT peptide array binding signal intensity,SpCyk3,8
same,SPOT peptide array binding signal intensity,SpHof1,51.8
same,SPOT peptide array binding signal intensity,SpHof1-2,41
same,SPOT peptide array binding signal intensity,SpHof1-3,22
same,SPOT peptide array binding signal intensity,SpHse1,86
same,SPOT peptide array binding signal intensity,SpLsb1,236
same,SPOT peptide array binding signal intensity,SpLsb4,6240
same,SPOT peptide array binding signal intensity,SpMyo1,31.2
same,SPOT peptide array binding signal intensity,SpNbp2,13
same,SPOT peptide array binding signal intensity,SpPex13,57.5
same,SPOT peptide array binding signal intensity,SpRvs167,1440
same,SPOT peptide array binding signal intensity,SpSla1-D1-D2,69
same,SPOT peptide array binding signal intensity,SpSla1-D3,32
NLKKRPPTAPQRKIS,SPOT peptide array binding signal intensity,AgAbp1,2190
same,SPOT peptide array binding signal intensity,AgBbc1,265
same,SPOT peptide array binding signal intensity,AgBem1-D1,28.5
same,SPOT peptide array binding signal intensity,AgBzz1-D1,277
same,SPOT peptide array binding signal intensity,AgBzz1-D2,199
same,SPOT peptide array binding signal intensity,AgCyk3,≤ 0
same,SPOT peptide array binding signal intensity,AgFus1,110
same,SPOT peptide array binding signal intensity,AgHof1,60
same,SPOT peptide array binding signal intensity,AgHse1,1520
same,SPOT peptide array binding signal intensity,AgLsb1,2.25
same,SPOT peptide array binding signal intensity,AgLsb4,109
same,SPOT peptide array binding signal intensity,AgMyo5,≤ 0
same,SPOT peptide array binding signal intensity,AgNbp2,245
same,SPOT peptide array binding signal intensity,AgRvs167,13.5
same,SPOT peptide array binding signal intensity,AgSho1,33.5
same,SPOT peptide array binding signal intensity,AgSla1-D1-D2,370
same,SPOT peptide array binding signal intensity,AgSla1-D3,28.2
same,SPOT peptide array binding signal intensity,CaAbp1-D1,5270
same,SPOT peptide array binding signal intensity,CaAbp1-D2,6470
same,SPOT peptide array binding signal intensity,CaBbc1,646
same,SPOT peptide array binding signal intensity,CaBem1-D1,48.5
same,SPOT peptide array binding signal intensity,CaBzz1-D1,727
same,SPOT peptide array binding signal intensity,CaBzz1-D2,2010
same,SPOT peptide array binding signal intensity,CaCyk3,3
same,SPOT peptide array binding signal intensity,CaFus1,254
same,SPOT peptide array binding signal intensity,CaHof1,1
same,SPOT peptide array binding signal intensity,CaHse1,34.5
same,SPOT peptide array binding signal intensity,CaLsb1,≤ 0
same,SPOT peptide array binding signal intensity,CaLsb4,942
same,SPOT peptide array binding signal intensity,CaMyo5,4.5
same,SPOT peptide array binding signal intensity,CaNbp2,764
same,SPOT peptide array binding signal intensity,CaRvs167,32
same,SPOT peptide array binding signal intensity,CaRvs167-3,67.8
same,SPOT peptide array binding signal intensity,CaSho1,170
same,SPOT peptide array binding signal intensity,CaSla1-D1-D2,1470
same,SPOT peptide array binding signal intensity,CaSla1-D3,6.5
same,SPOT peptide array binding signal intensity,ScAbp1,2890
same,SPOT peptide array binding signal intensity,ScBbc1,56.8
same,SPOT peptide array binding signal intensity,ScBem1-D1,8
same,SPOT peptide array binding signal intensity,ScBzz1-D1,258
same,SPOT peptide array binding signal intensity,ScBzz1-D2,34
same,SPOT peptide array binding signal intensity,ScCyk3,13
same,SPOT peptide array binding signal intensity,ScFus1,80
same,SPOT peptide array binding signal intensity,ScHof1,2.75
same,SPOT peptide array binding signal intensity,ScHse1,1640
same,SPOT peptide array binding signal intensity,ScLsb1,32.5
same,SPOT peptide array binding signal intensity,ScLsb2,3.5
same,SPOT peptide array binding signal intensity,ScLsb3,2500
same,SPOT peptide array binding signal intensity,ScLsb4,100
same,SPOT peptide array binding signal intensity,ScMyo3,9.5
same,SPOT peptide array binding signal intensity,ScMyo5,6.5
same,SPOT peptide array binding signal intensity,ScNbp2,578
same,SPOT peptide array binding signal intensity,ScPex13,1.75
same,SPOT peptide array binding signal intensity,ScRvs167,708
same,SPOT peptide array binding signal intensity,ScSho1,367
same,SPOT peptide array binding signal intensity,ScSla1-D1-D2,1690
same,SPOT peptide array binding signal intensity,ScSla1-D3,8.25
same,SPOT peptide array binding signal intensity,SpAbp1-D1,2030
same,SPOT peptide array binding signal intensity,SpBbc1,11
same,SPOT peptide array binding signal intensity,SpBzz1-D1,641
